Data as given in PubChem BioAssay AID686979 (National Center for Advancing Translational Sciences (NCATS), 2013).
Out of some 420,000 compounds screened, about 50,000 (12%) were called active. Inconclusive results (about 26%) are left out. Calls come from the whole dose curve; as a rule, active = well fitted inhibition curve with a large enough effect; inconclusive = small, poorly fitted or top-dose-only effect; inactive = flat fitted curve, though single readings scatter. Shown is part of a subset that was picked to be rich in actives. Where a call stands in place of a potency, no number is given.

Experiment: qHTS for Inhibitors of human tyrosyl-DNA phosphodiesterase 1 (TDP1): qHTS in cells in presence of CPT; note: nearly all actives have a fitted effect of over 55% in size
Details: chicken DT40 Tdp1-/-;hTDP1 cells + 20 nM CPT, ATP luminescence, 48 h; series mostly up to 46.2 µM
In short: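 Chicken DT40 Tdp1-/- cells complemented with human TDP1, 400 cells/well, exposed to compounds plus 20 nM camptothecin for at least 48 h at 37 C; viability read as ATP content by CellTiter-Glo luminescence.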
Potency is the fitted concentration of half-maximal effect.

| SMILES | Potency |
| --- | --- |
| O=C(Nc1ccc2c(c1)OCCO2)C1c2ccccc2OCC(=O)N1Cc1ccccn1 (stereo not drawn) | inactive |
| COc1ccc(CCNC(=O)C(=O)NCC2OCCN2S(=O)(=O)c2ccc(OC)c(C)c2)cc1 (stereo not drawn) | 18.4 µM (active) |
| COc1ccc(OC)c(C(=O)c2ccc(C(=O)O)cc2)c1 | inactive |
| CC1(C)C=C2[C@H]3CC[C@@H]4[C@@]5(C)CCC(=O)C(C)(C)[C@@H]5CC[C@@]4(C)[C@]3(C)CC[C@@]2(C(=O)O)CC1 | 5.17 µM (active) |
| C#Cc1ccc([C@@H]2C=C(C(=O)O)O[C@H](OCCCCO)C2)cc1 | inactive |
| CCOC(=O)c1ccc(NC(=O)c2cc(=O)[nH]c3ccccc23)cc1 | inactive |
| Cc1cc2c(cc3c(SCc4nc(-c5ccccc5)oc4C)nnc(C)n32)o1 | 16.4 µM (active) |
| Cc1ccc2nsnc2c1NC(=O)c1ccccc1[N+](=O)[O-] | inactive |
| CCC(=O)c1ccc(OCC(O)CN2CC(C)OC(C)C2)cc1 (stereo not drawn) | inactive |
| O=C(O)c1ccc(S(=O)(=O)N2CCOCC2)o1 | inactive |
| CSCC[C@H](NC(=O)OC(C)(C)C)C(=O)N/N=C/c1cc2ccc(C)cc2nc1Cl | inactive |
| CC(=O)c1ccc(N2C(=NC(=O)C(C)C)SC3CS(=O)(=O)CC32)cc1 (stereo not drawn) | inactive |
| CCOc1ccc(NC(=O)CCNC(=O)c2ccc(Br)cc2)cc1 | inactive |
| CCOc1ccc(C(=O)Nc2ccncc2)cc1 | 10.3 µM (active) |
| CCNC(=O)c1cccc(NC(=O)C2CC(=O)N(CCc3ccccc3)C2)c1 (stereo not drawn) | inactive |
| COc1cc(SC)ccc1C(=O)Nc1nc(C)cs1 | 20.6 µM (active) |
| CCCCCCC(=O)Nc1nc(C)c(-c2csc(Nc3cccc(OC)c3)n2)s1 | 20.6 µM (active) |
| COc1cccc(NC(=O)C2C(c3ccccc3)C2(Cl)Cl)c1 (stereo not drawn) | 29.1 µM (active) |
| COc1cccc(CNCc2ccc3c(c2)OCO3)c1 | inactive |
| CC1CCC2(CC1)NC(=O)N(CC(=O)c1cccn1C)C2=O (stereo not drawn) | inactive |
| NCCCCC(C(=O)O)N(C(=O)OCc1ccccc1)C(=O)OCc1ccccc1 (stereo not drawn) | inactive |

| SMILES | Potency |
| --- | --- |
| COc1ccc(CCN(C(=O)COc2ccccc2)c2nc(-c3ccccc3)cs2)cc1OC | inactive |
| Cc1ccc(S(=O)(=O)NCCC(c2ccccc2)c2ccccc2)cc1C(=O)O | inactive |
| N[C@@H](Cc1ccccc1)C(=O)N1CCC(C(=O)NCC(=O)Nc2ccc(F)cc2)CC1 | inactive |
| CCCCc1nc(SCC(=O)Nc2nnc(C(C)C)s2)n[nH]1 | inactive |
| Cc1cc(NC(=O)CSc2ncc(C(F)(F)F)cc2Cl)no1 | inactive |
| CCOc1cccc(-n2nnnc2-c2ccc(OC)cc2)c1 | 2.91 µM (active) |
| Cc1ccccc1NC(=O)C(C)OC(=O)CCC(=O)N(CC(C)C)c1c(N)n(CC(C)C)c(=O)[nH]c1=O (stereo not drawn) | inactive |
| C[C@H]1CN([C@@H](C)CO)C(=O)CCCn2nncc2CO[C@@H]1CN(C)S(=O)(=O)c1cccc(C#N)c1 | inactive |
| COc1ccc(CCNC(=O)CSc2nnc3ccc(-c4ccncc4)nn23)cc1 | inactive |
| COc1ccccc1NC(=O)c1oc2ccccc2c1NC(=O)C(C)C | 10.3 µM (active) |
| O=C(Nc1ccc(-c2csc(Nc3cccc(C(F)(F)F)c3)n2)cc1)c1cccc(C(F)(F)F)c1 | 9.2 µM (active) |
| Cc1ccc(C(=O)COC(=O)c2cccc(N3C(=O)c4c(C)nc5ccccc5c4C3=O)c2)cc1C | inactive |
| CCOC(=O)c1cnc(-c2ccccc2)nc1Oc1ccc(C)cc1 | inactive |
| COc1ccc2c(CC(=O)NNC(=O)c3ccccc3F)coc2c1 | inactive |
| COc1ccccc1CNC(=O)C(=O)NCC(c1ccco1)S(=O)(=O)c1ccc(F)cc1 (stereo not drawn) | 20.6 µM (active) |
| CCCCCC(O)(CCN1CCCCC1)c1ccccc1 (stereo not drawn) | inactive |
| CCOc1ccc(N/C(N)=N/c2nc(C)c(C)c(=O)[nH]2)cc1 | inactive |
| Cc1cc(C(=O)CCC(=O)NNC(=O)c2ccccc2O)c(C)s1 | inactive |
| CC(=O)NCCNC(=O)c1cc(-c2cccc3ccccc23)nc2ccccc12 | inactive |
| O=C(N[C@H]1CC[C@H](CC(=O)N2CCCCC2)O[C@@H]1CO)c1cccc(F)c1 | inactive |
| CCC(=O)NC(NCC1CCCO1)C(Cl)(Cl)Cl (stereo not drawn) | inactive |

| SMILES | Potency |
| --- | --- |
| CC(=O)Nc1ccc(S(=O)(=O)NC(C)C(=O)OCC(=O)NC2CCCC2)cc1 (stereo not drawn) | inactive |
| Cn1c(Nc2ccccc2)cc(=O)n(C)c1=O | inactive |
| O=C(NCc1ccc(F)cc1)c1cc(C2CCCCN2C(=O)C2CCCCC2)on1 (stereo not drawn) | 18.4 µM (active) |
| COc1cc(NC(=O)CN(C)S(=O)(=O)c2ccc3nc(C)sc3c2)cc(OC)c1 | inactive |
| O=C(NCc1cccnc1)c1ccc2nc([C@@H]3O[C@H](CO)[C@H](O)[C@H](O)[C@H]3O)[nH]c2c1 | inactive |
| CC(=O)C1C(c2ccc(Cl)cc2)NC(=O)NC1(O)C(F)(F)F (stereo not drawn) | inactive |
| CCC(CC)C(=O)Nc1c2c(nn1-c1ccc(C)cc1)CS(=O)(=O)C2 | inactive |
| CC1CCN(C(=O)CCNC(=O)c2ccccc2)CC1 | inactive |
| COc1ccc(-c2csc3nc(-c4ccccc4F)oc(=O)c23)cc1OC | 18.4 µM (active) |
| O=C(c1c(F)cccc1F)N1CCN(c2ncc(Br)cn2)CC1 | inactive |
| Cc1ccc2c(=O)cc(C(=O)Nc3sc4c(c3C(=O)NCc3cccnc3)CCCC4)oc2c1 | inactive |
| O=C(NN1C(=O)C2C3C=CC(C4CC34)C2C1=O)c1ccc(Cl)cc1 (stereo not drawn) | inactive |
| O=C1C(=O)N(c2ccccc2)C(c2ccccc2)C1c1ccccc1 (stereo not drawn) | inactive |
| Cc1ccc(S(=O)(=O)N(CC(O)CN2CCCCC2)c2cccc([N+](=O)[O-])c2)cc1 (stereo not drawn) | inactive |
| CCCCN(C(=O)c1nn(C)c(=O)c2ccccc12)c1c(N)n(CCC)c(=O)[nH]c1=O | inactive |
| Cc1ccc(/C=N/NC(=O)C(NC(=O)c2ccccc2)c2n[nH]c(=O)c3ccccc23)cc1 (stereo not drawn) | inactive |
| Cc1cc(=O)n2nc(N3CCCC(C(=O)NCc4ccc(Cl)cc4)C3)sc2n1 (stereo not drawn) | inactive |
| CCCn1c2ccccc2c2cnn(CC(=O)NCC3CCN(Cc4ccc(C)cc4)CC3)c(=O)c21 | 20.6 µM (active) |
| Cc1csc(NC(=O)CSc2nc(=O)n(CCCN(C)C)c3c2CCC3)n1 | inactive |
| COc1cc(OC)c(C2=NOC(C(=O)Nc3c(C)n(C)n(-c4ccccc4)c3=O)C2)cc1Cl (stereo not drawn) | inactive |
| CNC(=O)NC(=O)CSc1nnc(-c2ccc(F)cc2)n1CC1CCCO1 (stereo not drawn) | inactive |
